“And” between values parts separate entries of the source, which are not always exact repeats. Equal entries are not always repeated.
What was measured:
[1] = test system: Botulinum neurotoxin type F light chain protease (Clostridium botulinum); test: Botulinum neurotoxin type F light chain protease inhibition, multiplex microsphere flow cytometry, validation set (AID 588459); conditions: multiplex microsphere protease substrate cleavage assay, at 10 µM, stronger effect = higher value
[2] = biological target: Botulinum neurotoxin type A (Clostridium botulinum) (UniProt P0DPI0); test: BoNT/A light chain protease inhibitors, biochemical, multiplex microsphere flow cytometry, validation set (AID 588460); conditions: at 10 µM, stronger effect = higher value
[3] = biological target: Lethal factor (Bacillus anthracis) (UniProt P15917); test: Lethal factor protease inhibitors, Bacillus anthracis, multiplex microsphere cleavage assay, validation set (AID 588461); conditions: flow cytometry, at 10 µM, stronger effect = higher value

Measured: inhibition

CC[N+](C)(CC)CCOC(=O)C(O)(c1ccccc1)C1CCCCC1 (stereo not given)
inactive: [1] 4.8% | [2] 1.4% | [3] -1.1%

Cc1ccc(C(=O)N2CC3(C(C)C)CN(C(=O)c4ccc(C)cc4)CC(C(C)C)(C2)C3=O)cc1
inactive: [1] 5% | [2] -0.5% | [3] -2.5%

COC(=O)c1cc(-c2ccc(OC)c(OC)c2)on1
inactive: [1] 6.2% | [2] 1.7% | [3] 0.1%

CCN1C(=O)C(CC(=O)Nc2ccc(F)cc2)N(Cc2ccc3c(c2)OCO3)C1=S (stereo not given)
inactive: [1] -1.3% | [2] -0.3% | [3] -6.1%

COc1cccc(OC2OC3COC(C)(C)OC3C(O)C2NC(C)=O)c1 (stereo not given)
inactive: [1] -0.8% | [2] 0.2% | [3] 0.5%

CC(=O)OCC[N+](C)(C)C
inactive: [1] -3.2% and 0.5% | [2] 0.2% and -1.8% | [3] 3.8% and -0.3%

Cc1ccc(SCC(=O)Nc2nccs2)cc1
inactive: [1] -4.8% | [2] -0.5% | [3] -5.6%

O=C(Oc1cccccc1=O)c1ccccc1
inactive: [1] 1.1% | [2] -1.5% | [3] 0.9%

CC1(C)Oc2ccc(C#N)cc2[C@@H](N2CCCC2=O)[C@@H]1O
inactive: [1] 3% | [2] 0.5% | [3] 5.1%

CC(C)(C)OC(=O)N1CC(O)CC1C(=O)OCC(=O)c1ccc(Cl)cc1 (stereo not given)
inactive: [1] -2.2% | [2] -2.3% | [3] 0.1%

O=P(O)(O)CP(=O)(O)O
inactive: [1] -9% | [2] -3% | [3] -3.7%

CC(C)Cc1ccc(C(C)C(=O)Nc2ccc(O)cc2)cc1 (stereo not given)
inactive: [1] -3.6% | [2] -1.3% | [3] -6.8%

O=C(CCC(=O)NCCO)NCCO
inactive: [1] 1.2% | [2] 0.4% | [3] 6.9%

CC1(C)c2ccccc2N2CC(=O)NC21/C=C/c1ccco1 (stereo not given)
inactive: [1] 3.2% | [2] 0.5% | [3] 0.4%

CC(C)Oc1ccc(C2CC(=O)N(c3ccc(C(=O)O)cc3)C2=O)cc1 (stereo not given)
inactive: [1] 2.1% | [2] -0.7% | [3] -6.7%

COC(=O)C1=C(C)N(Cc2ccco2)C(=O)/C1=C\c1ccc([N+](=O)[O-])cc1
inactive: [1] 1% | [2] -0.6% | [3] -3.7%

CCC(C(=O)OCCN(CC)CC)c1ccccc1 (stereo not given)
inactive: [1] 2.4% | [2] 0.3% | [3] 3.3%

COc1ccc(CNC(=O)N[C@H](C(=O)O)C(C)C)cc1OC
inactive: [1] -0.7% | [2] -1.2% | [3] -8.3%

OCC1(CCOc2ccccc2)CCN(CCCn2cccn2)CC1
inactive: [1] -0.5% | [2] -1% | [3] -1.4%

COc1cc([C@@H]2c3cc4c(cc3[C@H](O)[C@H]3COC(=O)[C@H]23)OCO4)cc(OC)c1OC
inactive: [1] 1.4% | [2] 0% | [3] -2.8%

CCOc1ccccc1C(=O)NCCC(=O)O
inactive: [1] 2.8% | [2] 1.9% | [3] 0.2%

CC1(C)CC(C(CC(=O)O)c2ccccc2)CCO1 (stereo not given)
inactive: [1] 0.4% | [2] -0.2% | [3] -7.8%

O=C(O)/C=C/c1ccc(O)c(O)c1
inactive: [1] -0.3% | [2] -0.4% | [3] -1.7%

CC[N+]1(CC)CC2=Cc3ccccc3CC2C1 (stereo not given)
inactive: [1] -1.1% | [2] 0% | [3] 3%

COc1cccc(N2C(=O)[C@H]3C(C(=O)c4cnccn4)=NN[C@H]3C2=O)c1
inactive: [1] 3% | [2] -0.2% | [3] 4.8%

Nc1ccc2cn[nH]c2c1
inactive: [1] -8.4% | [2] -2.9% | [3] -16.3%

COc1ccc(-c2nc(C)c(C(C)=O)n2O)cc1OC
inactive: [1] -3.6% | [2] -1.6% | [3] -3.9%

CCOC(=O)/C=C1\NC(C)(C)Cc2cc(OC)c(OC)cc21
inactive: [1] 0.2% | [2] -0.4% | [3] -2.8%

Nc1nc(SCc2ccc([N+](=O)[O-])cc2)c2ncn(C3OC(CO)C(O)C3O)c2n1 (stereo not given)
inactive: [1] 0.3% | [2] 1% | [3] 5%

CN1CC2CCCC3(C1)C(=O)NC1(CCCCC1)N=C23 (stereo not given)
inactive: [1] 2.2% | [2] -0.6% | [3] -5.3%
